HCMV antiviral: inhibitors of human cytomegalovirus; AID 1259415; activity change, negative = inhibition, % at 57.5 µM; 410,000 compounds, 4.5% hits; HFF cells, HCMV-luciferase reporter, 72 h; hits give low values; in the data active = activity change below about -60%; inconclusive = no clear call, values can overlap the other calls; inactive = above about -39%
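After 16 h attachment at 37C, HFF cells received test compound and HCMV-luciferase (1 PFU/cell); reporter luminescence read 72 h later, data normalized against buffer-only and known inhibitor Salinomycin.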
FMDV antiviral: antivirals against foot and mouth disease virus | FMDV antiviral cell-based qHTS | Potency, µM (titrated, usually from 57.9 µM), most hits filed as inhibitors | 410,000 compounds, 1.2% hits; calls by dose curve; tested in HEK293T cells; also: read-out not given here; nearly all actives have a fitted effect of over 45% in size
MARV entry inh: blocks Marburg virus binding to or entry into cells | Marburg virus pseudotyped entry inhibition, cell reporter | Potency, µM (highest dose often 37.8 µM), usual class: inhibitors | 300,000 compounds, 1.8% hits; calls by dose curve; tested in HEK293 cells
Lassa entry inh: blocks Lassa virus binding to or entry into cells | 300,000 compounds, 1.2% hits | Potency, µM (titrated, usually from 37.9 µM), most hits filed as inhibitors | Lassa virus pseudotype entry inhibition, cell reporter; calls by dose curve; tested in HEK293 cells; also: nearly all actives have a fitted effect of over 50% in size
Of the large screens only hits and unclear results are named; the others gave an inactive call. This is a sample that favours compounds with a hit; in the whole collection about 6.2% have one here.

Cc1[nH]c2ccccc2c1C(=O)CSC(=S)N1CCN(C)CC1	HCMV antiviral -62 (no result: MARV entry inh, Lassa entry inh)
O=C(/C=C\c1ccco1)NC(=S)Nc1ccccc1O	none (no result: MARV entry inh, Lassa entry inh)
CCN1CCN(C(=O)c2ccc3c(c2)N(Cc2ccc(C)cc2)CCS3)CC1	HCMV antiviral -85 (no result: MARV entry inh, Lassa entry inh)
COC(=O)[C@@]1(Sc2ccc(OC)cc2)CC(=O)N(c2ccc(OC(C)C)cc2CO)[C@@H]1c1ccc(OC(C)C)c(OC)c1	none (no result: FMDV antiviral, MARV entry inh, Lassa entry inh)
Cc1ccc(Cn2nnc3c(=O)[nH]c(C4CCN(S(=O)(=O)Cc5ccccc5)CC4)nc32)cc1	MARV entry inh inconclusive, Lassa entry inh 11.2µM
COc1cccc(NC(=O)Cn2c(=O)c3cccn3c3ccc(F)cc32)c1	HCMV antiviral -65 (no result: MARV entry inh)
COc1cc(C2Nc3ccccc3-c3nnc(SCc4ccc(Cl)cc4)nc3O2)ccc1OCC(=O)O (stereo unspecified)	none
COc1ccc(OC(C)c2nc3ccccc3[nH]2)cc1 (stereo unspecified)	MARV entry inh inconclusive
CC(C)(C)n1nnnc1C(c1cccc(C#N)c1)N1CCC(Cc2ccccc2)CC1 (stereo unspecified)	MARV entry inh inconclusive, Lassa entry inh inconclusive
NC(Cc1cnc[nH]1)C(=O)Nc1ccc2ccccc2c1 (stereo unspecified)	none (no result: HCMV antiviral, MARV entry inh, Lassa entry inh)
Cc1csc(NC(=O)CSc2ncnc3c2cnn3-c2ccccc2Cl)n1	FMDV antiviral 14µM, MARV entry inh 13µM, Lassa entry inh inconclusive (no result: HCMV antiviral)
COc1cccc(C(=O)NCC2CCN(C(=O)C(=O)c3cc4ccccc4o3)CC2)c1	none (no result: FMDV antiviral, MARV entry inh, Lassa entry inh)
O=[N+]([O-])c1ccc(N2CCOCC2)c2c1no[n+]2[O-]	HCMV antiviral -101, FMDV antiviral 10µM (no result: MARV entry inh, Lassa entry inh)
Cc1ccc(NC(=O)C2CCN(S(=O)(=O)c3ccc4c(c3)CC(C)N4C(=O)C3CCC3)CC2)nc1 (stereo unspecified)	HCMV antiviral -86.0, FMDV antiviral inconclusive, MARV entry inh inconclusive, Lassa entry inh inconclusive
Cc1cccc(N2CCN(CCCNC(=O)C3CCCN(c4ncnc5c4nc4n5CCCCC4)C3)CC2C)c1 (stereo unspecified)	HCMV antiviral inconclusive, FMDV antiviral inconclusive, MARV entry inh 11µM, Lassa entry inh inconclusive
CN(C)c1ccc2cc(S(=O)(=O)O)cc(O)c2c1	HCMV antiviral -100
CCOC(=O)c1ccc(N=c2sc(C(=O)OC)cc(=O)n2-c2ccc(C(=O)OCC)cc2)cc1	FMDV antiviral 20µM
Cc1ccc(-c2csc3ncnc(SCC(=O)O)c23)cc1	none
Cc1csc2nc(CCNS(=O)(=O)c3ccccc3)cn12	none (no result: MARV entry inh)
Cc1cc(C)c[n+](CC(=O)c2cc3ccccc3oc2=O)c1	HCMV antiviral -98
COCCn1c(C)cc(C(=O)COC(=O)c2n[nH]c3ccccc23)c1C	FMDV antiviral 11µM, MARV entry inh inconclusive, Lassa entry inh inconclusive
C[C@H](O)c1n(C)c(Cl)c[n+]1C	none (no result: HCMV antiviral, FMDV antiviral, Lassa entry inh)
C=CCn1c(SCC(=O)Nc2ccc(C(=O)O)cc2)nc2sc(C)c(C)c2c1=O	none (no result: MARV entry inh, Lassa entry inh)
COc1ccc(N(CC(=O)NC(C)c2ccccc2)S(=O)(=O)c2ccc(C)cc2)cc1 (stereo unspecified)	none
CN(C)S(=O)(=O)c1ccc(C(=O)Nc2ccnn2C2CCCCC2)cc1	FMDV antiviral 28µM, MARV entry inh inconclusive
CN=C(NC#N)NCCSCC1N=CN=C1C (stereo unspecified)	none (no result: HCMV antiviral, FMDV antiviral, Lassa entry inh)
Cc1ccc(C(c2c(NC(=O)c3ccco3)sc(C)c2C)N2CCOCC2)cc1 (stereo unspecified)	none (no result: MARV entry inh, Lassa entry inh)
O=C(CCNC(=O)C1CCN(S(=O)(=O)c2ccccc2)CC1)NCc1ccc(Cl)cc1	none (no result: MARV entry inh, Lassa entry inh)
CC(=O)c1ccc(NC(=O)c2cn(-c3ccccc3)nc2-c2ccncc2)cc1	MARV entry inh inconclusive, Lassa entry inh inconclusive
CC1CCc2noc(NC(=O)c3ccccc3[N+](=O)[O-])c2C1 (stereo unspecified)	none
O=C(CCC(=O)Nc1ccc(Br)cc1)N/N=C/c1cc([N+](=O)[O-])ccc1O	MARV entry inh inconclusive, Lassa entry inh inconclusive
CC(C)[C@H](NC(=O)c1ccccc1)C(=O)OCC(=O)/C=C1/N(C)c2ccccc2C1(C)C	HCMV antiviral -68, FMDV antiviral inconclusive
NC(Cc1ccccc1)c1csc(NC(=O)Nc2ccccc2Oc2ccccc2)n1 (stereo unspecified)	HCMV antiviral inconclusive (no result: MARV entry inh, Lassa entry inh)
Cc1ccc(-c2nc3cc(N)ccc3o2)c(C)c1	MARV entry inh inconclusive, Lassa entry inh inconclusive
COc1ccc(C(CC(=O)Nc2ccc(Cl)cc2F)NC(=O)C(F)(F)F)cc1 (stereo unspecified)	HCMV antiviral -89
Nc1ccccc1SCc1ccccc1Cl	HCMV antiviral -65.8, MARV entry inh inconclusive
COc1ccccc1-c1nc(N2CCOCC2)c2ccccc2n1	none (no result: HCMV antiviral, MARV entry inh, Lassa entry inh)
CC(C)c1ccc(C(=O)NN2CCOCC2)cc1	none (no result: MARV entry inh, Lassa entry inh)
Cc1onc(-c2c(Cl)cccc2Cl)c1C(=O)c1c[nH]c(C(=O)NCC2CCCO2)c1 (stereo unspecified)	FMDV antiviral inconclusive, MARV entry inh inconclusive, Lassa entry inh 8.9µM
Cc1ccc(N(CC(=O)NCc2ccc(OC(C)C)cc2)S(=O)(=O)N(C)C)cc1	FMDV antiviral inconclusive, Lassa entry inh 5µM (no result: MARV entry inh)
Cc1ccc(C2=NCC(C)n3c2c2ccc(C(F)(F)F)cc2[n+]3[O-])cc1 (stereo unspecified)	none (no result: FMDV antiviral, MARV entry inh, Lassa entry inh)
C[C@H]1[C@@H](NS(=O)(=O)c2ccc3ccccc3c2)CC[C@@]23CCCN2C(=O)CCC[C@@H]13	none (no result: FMDV antiviral, MARV entry inh, Lassa entry inh)
Cc1cc(C(=O)COC(=O)c2n[nH]c3ccccc23)c(C)n1CC1CCCO1 (stereo unspecified)	FMDV antiviral inconclusive, MARV entry inh 7.1µM, Lassa entry inh inconclusive
Cc1cc(SCC(=O)N/N=C/c2ccc(O)cc2O)c(C)cc1Br	HCMV antiviral -83, FMDV antiviral inconclusive, MARV entry inh inconclusive, Lassa entry inh 4.6µM
Cc1ccc(S(=O)(=O)Nc2cc(C(=O)NCCN(C)C)ccc2N2CCCC2)cc1	none (no result: MARV entry inh, Lassa entry inh)
COCC(=O)Nc1cc(C(=O)N2CCCCC2c2nccn2C)cc2nc(-c3ccccc3)n(C)c12 (stereo unspecified)	none (no result: HCMV antiviral, MARV entry inh, Lassa entry inh)
C[C@H]1[C@@H](NS(=O)(=O)c2ccc([N+](=O)[O-])cc2)CC[C@@]23CCCN2C(=O)CCC[C@@H]13	none (no result: FMDV antiviral, MARV entry inh, Lassa entry inh)
COCCNC(=O)COc1ccc(OCCNC[C@H](O)COc2ccccc2)cc1	none (no result: HCMV antiviral, MARV entry inh, Lassa entry inh)
CCOc1ccc(NC(=O)CNC(=O)c2nn(-c3ccc(OC)cc3)c(=O)c3ccccc23)cc1	HCMV antiviral -65 (no result: Lassa entry inh)
CC1CC(C)CN(CC(O)COCCOc2ccc(Br)cc2)C1 (stereo unspecified)	MARV entry inh 13µM, Lassa entry inh inconclusive
CC(C)Nc1nc(NCCOc2ccccc2Cl)c2sc(-c3ccccc3)cc2n1	HCMV antiviral -100.6, FMDV antiviral inconclusive (no result: MARV entry inh, Lassa entry inh)
Cc1ccc(-c2[nH]ncc2CNCCc2cnn(-c3ccccc3)c2)cc1C	FMDV antiviral inconclusive, MARV entry inh 8.9µM
COc1ccc(Nc2oc(COc3ccc(Cl)cc3)nc2C#N)cc1	HCMV antiviral -78, FMDV antiviral inconclusive, MARV entry inh inconclusive, Lassa entry inh inconclusive
COc1ccc(C2=NN(C(=O)COc3ncnc4ccccc34)C(c3ccco3)C2)cc1 (stereo unspecified)	MARV entry inh inconclusive, Lassa entry inh inconclusive
CCOc1ccc(C(c2c(NC(=O)c3ccccc3)sc(C)c2C)N2CCN(CCO)CC2)cc1 (stereo unspecified)	MARV entry inh 8.91µM, Lassa entry inh inconclusive
Cc1nc2ccc(S(=O)(=O)CCC(=O)Nc3ccc(C)c(C)c3)cc2s1	none (no result: MARV entry inh)
Cc1ccc(C(=O)Nc2cnn(-c3ccc(C(=O)NCc4nc(-c5ccccc5)n[nH]4)cc3)c2)c(C)c1	none (no result: HCMV antiviral, MARV entry inh, Lassa entry inh)
